Experimental findings from PubChem BioAssay AID624256 (NMMLSC, 2012) are described below.

About 3,700 (1%) of roughly 360,000 compounds were called active. About 2% were inconclusive and are not listed.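 How the source made its calls: active means normalized GFP-positive differentiation at or above the plate's own cutoff, the solvent-only control mean plus 3 SD; inconclusive means no clear call, values can overlap the other calls; inactive means the rest.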 The entries come from a sample that favours actives as a whole.

A short description of the assay: HoxA9-arrested leukemia cell differentiation promoters – flow cytometry, MLPCN library, primary screen (AID 624256).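 On GFP+ MAC1+ double positive: cells exposed to compound for four days before flow analysis.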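 On normalized GFP-positive differentiation: cells exposed to compound for four days before flow analysis; 0% = DMSO wells and 100% = fulvestrant positive control at 5 µM.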 As to conditions: ER-HoxA9 myeloid progenitors, lysozyme-GFP differentiation, at 10 µM; GFP+ MAC1+ double positive: measured here: differentiation confirmed by MAC1 staining, stronger effect = higher value; normalized GFP-positive differentiation: stronger effect = higher value.
As for `OCC#CC[N+]1(CC#Cc2ccccc2)CCCC1`, the GFP+ MAC1+ double positive came to 1.2% and the normalized GFP-positive differentiation was 7.55% (active).
With `CC(C)Nc1nc(Cl)nc(NC(C)C)n1`, the GFP+ MAC1+ double positive worked out at 0.1% and the call was inactive.
As for `O=C1NC(=O)N(CCc2ccc(F)cc2)C(=O)/C1=C/C=C/c1ccccc1`, the GFP+ MAC1+ double positive was 0.9% and the normalized GFP-positive differentiation was 70.4% (active).
For the molecule `COC(=O)C1=C(c2cc3ccccc3s2)C[C@@H]2CC[C@H]1N2C(=O)NCCO`, the GFP+ MAC1+ double positive was 4.1% and the molecule was classed as inactive.
With `CC1CC=CCC12C(=O)NC(=S)NC2=O` (stereo not given), the GFP+ MAC1+ double positive was determined as 11.7% and the normalized GFP-positive differentiation is 312% (active).
Regarding `CC1C2Cn3c(nc4ccccc43)C1N(C)O2` (stereo not given), the GFP+ MAC1+ double positive is 1.5% and the outcome was inactive.
Turning to `c1ccc2sc(C3CCCNC3)nc2c1` (stereo not given), the GFP+ MAC1+ double positive worked out at 1.2% and the molecule was classed as inactive.
For the molecule `CN1CCC[C@@H]1CCO[C@](C)(c1ccccc1)c1ccc(Cl)cc1`, the GFP+ MAC1+ double positive was 3.2% and the molecule was classed as inactive.
For `CC(=NCC1CCCO1)c1c(O)n(-c2ccccc2)c(=O)[nH]c1=O` (stereo not given), in that order: 0.9% and “inactive”.
Take `CNC(=O)O/N=C(\N)Cc1csc2ccc(Cl)cc12`: the GFP+ MAC1+ double positive is 0.2% and the molecule was classed as inactive.
As to `COc1ccc(N=Cc2c(O)n(C)c(=O)[nH]c2=O)cc1`, the GFP+ MAC1+ double positive was 0.4% and the molecule was classed as inactive.
For `Cc1ccccc1NC(=O)COC(=O)c1cc(C)n(C2CC2)c1C`, in that order: 1.3% and “inactive”.
As for `C[C@H]1CN([C@@H](C)CO)C(=O)CCCn2nncc2CO[C@H]1CN(C)C(=O)Oc1ccccc1`, the GFP+ MAC1+ double positive was 0.8% and the call was inactive.
In the case of `CCOC(=O)[C@]12Cc3cc(OC)ccc3[C@H]1N(C(C)C)C(=O)c1ccccc12`, the GFP+ MAC1+ double positive came out at 1.5% and the molecule was classed as inactive.
For `c1ccc(CC2CCCCN2)cc1` (stereo not given), in that order: 0.1% and “inactive”.
